Compound activity: PubChem, several laboratories
UGM FP inh = blocks M. tuberculosis UGM enzyme. inhibition, % at 10 µM. AID 504406. purified UGM, fluorescence polarization probe displacement. 320,000 tested, 0.06% active; in the data active = inhibition above about 10%, passing the limit was not always enough; inconclusive = no clear call, values can overlap the other calls
Target sequence (P9WIQ1 whole entry, looked up): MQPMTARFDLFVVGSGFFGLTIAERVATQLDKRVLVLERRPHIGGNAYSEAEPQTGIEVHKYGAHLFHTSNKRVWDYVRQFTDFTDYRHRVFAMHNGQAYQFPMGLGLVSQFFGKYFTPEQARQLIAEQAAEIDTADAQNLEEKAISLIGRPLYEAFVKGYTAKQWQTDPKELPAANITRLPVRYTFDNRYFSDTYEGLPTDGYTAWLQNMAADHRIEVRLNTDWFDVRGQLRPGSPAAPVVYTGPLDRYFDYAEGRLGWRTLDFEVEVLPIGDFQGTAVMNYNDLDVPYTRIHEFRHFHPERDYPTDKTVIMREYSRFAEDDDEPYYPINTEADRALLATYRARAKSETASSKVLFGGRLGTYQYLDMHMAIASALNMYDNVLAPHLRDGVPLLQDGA
GDH-TPI counter-1 = counter-screen for M. tuberculosis FBA inhibitors: GDH-TPI coupled enzymes; GDH-TPI coupled enzyme counterscreen, NADH absorbance; 360,000 tested, 1.2% active; AID 588335; inhibition, % at 4.8 µM; in the data active = inhibition above about 30%;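 note: 0% = DMSO wells and 100% = wells lacking the enzyme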
Mtb FBA inh = inhibits M. tuberculosis FBA enzyme; purified M. tuberculosis FBA, fluorescence read-out; inhibition, % at 1 µM; P9WQA3; 360,000 tested, 2.3% active; AID 588726; in the data active = inhibition above about 27%;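 note: 0% = vehicle and 100% = reference inhibitor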
Rv3671c protease = inhibitors of M. tuberculosis serine protease Rv3671c; 320,000 tested, 0.048% active; inhibition, % at 5.96 µM; P9WHR9; AID 2606; in the data active = inhibition above about 38%;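 note: extracellular domain of Rv3671c used as enzyme; 0% = enzyme with DMSO and 100% = no enzyme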
Mtb betalactam = beta-lactam sensitization of Mtb H37Rv; 330,000 tested, 0.27% active; inhibition, % at 25 µM; M. tuberculosis H37Rv growth with meropenem, percent inhibition;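 note: growth measured after seven days incubation then overnight dye step; 0% = bacteria only wells and 100% = bacteria with antibiotic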
RecA splice inh = Mtb RecA intein splicing inhibition. P9WHJ3. cell-free RecA intein splicing, fluorescence. inhibition, % (test concentration not listed). 290,000 tested, 0.75% active; in the data active = inhibition above about 30%; inconclusive = no clear call, values can overlap the other calls;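 note: 0% = vehicle wells and 100% = reference inhibitor control wells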
Mtb FBA inh conf = confirmation of M. tuberculosis fructose-bisphosphate aldolase inhibitors; purified M. tuberculosis FBA, fluorescence read-out; shares compounds with Mtb FBA inh; 5,600 tested, 78% active; AID 651616; inhibition, % at 1 µM; in the data active = inhibition above about 27%;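 note: 0% = vehicle wells and 100% = reference inhibitor wells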
GDH-TPI counter-2 = counter-screen for M. tuberculosis FBA inhibitors: GDH-TPI coupled enzyme inhibition | GDH-TPI coupled enzyme counterscreen, fluorescence | 5,600 tested, 81% active | shares compounds with Mtb FBA inh | inhibition, % at 1 µM; in the data active = inhibition above about 10%
GDH-TPI DR = inhibits GDH-TPI coupling enzymes in dose response. GDH-TPI coupled enzyme assay, fluorescence, artifact counterscreen. AID 652145. shares compounds with Mtb FBA inh. 170 tested, 79% active. IC50, µM
The depositor's hits bear a star; i = inactive; ? = inconclusive; . = no result given; + = active, no number. The list is not random: actives were taken first. Their share in the collection is about 4%. Unless noted, the rule behind the calls is not given here.

SMILES	UGM FP inh	GDH-TPI counter-1	Mtb FBA inh	Rv3671c protease	Mtb betalactam	RecA splice inh	Mtb FBA inh conf	GDH-TPI counter-2	others
CC1CC(C)CN(CCCOc2ccccc2[N+](=O)[O-])C1 (configuration not stated)	0	3	1	0	1	-1	.	.
COc1ccc(CNC(=O)CN(Cc2cccs2)C(=O)CCC(=O)Nc2ccccn2)cc1	-1	-2	3	7	4	-4	.	.
CCc1cc(=O)oc2cc(C)cc(OCC(=O)NCCCn3ccnc3)c12	1	4	61*	2	3	-2	+	+
COc1ccc(N=C2SC(CC(=O)Nc3cccc(Cl)c3)C(=O)N2Cc2ccco2)cc1 (configuration not stated)	0	11	-2	-8	-36	3	.	.
O=[N+]([O-])c1ccc(/C=C/C2=NN(c3ccccc3)C(c3ccco3)C2)o1 (configuration not stated)	.	-3	-2	.	.	0	.	.
CCOC(=O)c1[nH]c2ccc(OC)cc2c1NC(=O)CCN1CCC(C)CC1	-3	.	.	-3	-16	0	.	.
COc1ccc(C(=O)c2cn(-c3cccc(Br)c3)nc2C(C)=O)cc1	-2	5	1	3	-3	.	.	.
CCn1c(C)cc(C(=O)COC(=O)c2ccccc2[N+](=O)[O-])c1C	1	3	-4	-1	0	.	.	.
Cc1ccc2c(CN(Cc3ccccc3)Cc3ccccc3)cc(=O)oc2c1	.	.	-4	.	.	.	.	.
COCC(=O)Nc1nc2n(n1)C(c1ccccc1)CC(c1ccc(OC)cc1)N2 (configuration not stated)	1	6	54*	5	-14	-150	50*	31*
O=C1c2ccccc2C(=O)N1Cc1cc(-c2ccc(Cl)cc2)no1	-3	-5	-2	-1	-3	-2	.	.
COc1ccc(-c2cn3cc(Cl)ccc3n2)cc1OC	-2	16	57*	3	18	3	72*	47*
Cc1ccc2nc(-c3ccc(N4C(=N)SC5CS(=O)(=O)CC54)cc3)sc2c1 (configuration not stated)	-1	20	48*	-4	4	-1	80*	66*
COc1ccc2oc(C(=O)OCC(=O)N3C(C)CCCC3C)c(C)c2c1 (configuration not stated)	2	-3	40*	-1	?	4	41*	45*
O=C(N/N=C/c1cc2c(cc1Br)OCO2)c1cc2ccccc2o1	-2	22	7	-9	4	0	.	.
CC(=O)Nc1ccc(C(=O)NNC(=O)c2cc([N+](=O)[O-])cc([N+](=O)[O-])c2)cc1	2	12	5	-7	-11	-8	.	.
C[C@H](CO)N1C[C@H](C)[C@@H](CN(C)C(=O)NC2CCCCC2)Oc2ccc(NC(=O)CCC(F)(F)F)cc2C1=O	1	-1	76*	1	8	.	2	0
C/C(=N/NC(=O)c1ccncc1)c1ccccc1	0	-7	2	4	98	-7	.	.
CCCn1c(=N)c(S(=O)(=O)c2ccccc2)cc2c(=O)n3ccccc3nc21	1	6	21	5	-2	i	.	.
COc1ccc2oc(C(=O)OCC(=O)Nc3cc(S(=O)(=O)N4CCOCC4)ccc3C)c(C)c2c1	1	9	32*	-51	2	-3	-3	-5
Oc1ccc(-c2cn3ccccc3n2)cc1	-5	17	57*	4	-1	-1	-6	-5
NC(=O)c1c(NC(=O)C(=O)N2CCOCC2)sc2c1CCC2	-1	20	33*	-4	-5	-5	117*	89*
Nc1c(C(=O)NCCN2CCOCC2)c2nc3ccccc3nc2n1Cc1ccco1	-1	19	86*	-6	-18	i	98*	96*
Cc1c(Cc2ccccc2)c(=O)oc2c(C)c(OC(C)C(=O)N[C@@H](Cc3ccccc3)C(=O)O)ccc12 (some centres not stated)	0	10	68*	-3	-8	6	191*	160*
O=c1c2ccccc2nc2n1CCc1c-2[nH]c2ccccc12	-1	24	7	-2	-1	.	.	.
COc1cc(OC)cc(C(=O)Nc2ccc(N(C)C)c3ccccc23)c1	1	8	5	-1	8	2	.	.
CCC(C)NCC(=O)Nc1ccc(-c2nc3cc(NC(=O)CNC(C)CC)ccc3o2)cc1 (configuration not stated)	-1	21	99*	-2	-1	.	148*	110*
COC(=O)N/N=C/c1c(C)cc(C)cc1C	-1	10	0	-6	-7	-2	.	.
CC1CCCC(C)N1C(=O)CCN1C(=O)C2C3C=CC(C3)C2C1=O (configuration not stated)	-1	5	2	2	-3	0	.	.
